Only some compounds are listed: those with a hit (about 4.7% of all), similar ones and a draw of the others.
ADAM17 inh = inhibitors of human ADAM17. P78536. recombinant ADAM17, EDANS/DABCYL FRET peptide cleavage. inhibition, % at 6.95 µM. actives 0.83% (n = 370,000). AID 720648;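 active = inhibition above the mean of compounds lying between control limits plus 3 SD, set per campaign, cut at about 8.5% in these data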
ADAM10 inh = inhibits human ADAM10; O14672; recombinant ADAM10, EDANS/DABCYL FRET peptide cleavage, 3 h; inhibition, % at 7 µM; actives 0.62% (n = 370,000);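 active = inhibition above a per-campaign cutoff equal to the mean of compounds falling between control-based bounds plus 3 SD, cut at about 20% in these data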
MPTP inh = permeability transition pore inhibition; inhibition, % at 10 µM; actives 1.4% (n = 360,000); isolated mouse mitochondria, Ca2+ swelling absorbance, 30 min; AID 602449;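 active = inhibition of 50% or more, scaled per plate between neutral and stimulator controls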
Pemphigus Ab inh = inhibitors of pemphigus antibody binding to human desmoglein-3 | P32926 | DSG3-coupled beads, scFv-anti-DSG3-GFP binding, flow cytometry; hits give low values | binding (percent of control), % at 10 µM | actives 0.48% (n = 310,000);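 active = binding more than 3 SD below its plate's average and above zero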;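 also: hits lower antibody fragment binding to DSG3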
Target sequence (P32926 whole entry, looked up, the tested form may be a part): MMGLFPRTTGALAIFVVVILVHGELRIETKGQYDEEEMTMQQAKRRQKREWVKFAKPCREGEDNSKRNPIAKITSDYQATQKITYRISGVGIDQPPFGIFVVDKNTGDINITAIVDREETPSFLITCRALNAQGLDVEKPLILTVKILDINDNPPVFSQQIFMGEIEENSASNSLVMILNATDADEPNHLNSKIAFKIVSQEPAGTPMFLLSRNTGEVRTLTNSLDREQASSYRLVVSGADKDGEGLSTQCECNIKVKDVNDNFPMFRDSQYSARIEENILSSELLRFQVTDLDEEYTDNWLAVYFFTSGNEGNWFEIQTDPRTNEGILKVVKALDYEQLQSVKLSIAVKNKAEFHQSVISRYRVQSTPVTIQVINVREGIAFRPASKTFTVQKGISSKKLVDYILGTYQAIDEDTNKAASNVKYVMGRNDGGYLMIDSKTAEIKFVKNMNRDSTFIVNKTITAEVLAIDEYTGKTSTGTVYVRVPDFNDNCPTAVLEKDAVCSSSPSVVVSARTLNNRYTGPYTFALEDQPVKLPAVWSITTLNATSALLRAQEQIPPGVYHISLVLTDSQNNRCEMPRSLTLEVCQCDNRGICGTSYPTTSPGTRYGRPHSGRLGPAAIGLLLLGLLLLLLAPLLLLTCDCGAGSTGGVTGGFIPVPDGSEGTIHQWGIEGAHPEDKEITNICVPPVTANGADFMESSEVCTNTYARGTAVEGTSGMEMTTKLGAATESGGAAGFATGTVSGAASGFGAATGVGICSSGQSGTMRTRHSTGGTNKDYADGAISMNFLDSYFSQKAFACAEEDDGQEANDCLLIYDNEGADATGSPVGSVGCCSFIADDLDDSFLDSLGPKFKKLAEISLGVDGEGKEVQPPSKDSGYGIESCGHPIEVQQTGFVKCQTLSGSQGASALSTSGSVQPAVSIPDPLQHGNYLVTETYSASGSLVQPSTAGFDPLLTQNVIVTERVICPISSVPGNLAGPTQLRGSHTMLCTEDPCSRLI
rCAG binder = r(CAG) repeat RNA binding; actives 1.3% (n = 370,000); inhibition, % at 3 µM; TO-PRO-1 dye displacement fluorescence;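 active = inhibition above the plate cutoff, the mean of all test compounds on that plate plus 3 SD, cut at about 35% in these data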;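 also: higher means more dye released from RNA so lower well fluorescence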
KLK7 zymogen act = proKLK7 (human) activation, primary screen; actives 0.9% (n = 370,000); purified proKLK7, EDANS-DABCYL substrate fluorescence; 100% is mature enzyme control, 0% vehicle; activation, % at 7 µM;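 active = activation above the mean of all tested compounds plus 3 SD, computed per campaign excluding outliers beyond control limits, cut at about 13% in these data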
Rh123 counter = Rhodamine 123 counter-screen of mitochondrial pore hits | shares compounds with MPTP inh | isolated mitochondria, membrane potential, Rhodamine 123 fluorescence | inhibition, % at 10 µM | actives 78% (n = 5,000) | AID 624504; in the data active = inhibition above about 22%
MPTP swell DR = dose response confirmation of mitochondrial permeability transition pore inhibitors; shares compounds with MPTP inh; isolated mitochondria swelling, absorbance; IC50, µM; actives 58% (n = 780); AID 651561; in the data active = IC50 below about 20 µM
MPTP cs DR = active in counter-screen for permeability transition pore inhibitors; shares compounds with MPTP inh; isolated mitochondria counterscreen, fluorescence read-out; IC50, µM; actives 49% (n = 780); AID 651564; in the data active = IC50 below about 80 µM
Numbers stand for hits; – = inactive; · = no result given.

SMILES	ADAM17 inh	ADAM10 inh	MPTP inh	Pemphigus Ab inh	rCAG binder	KLK7 zymogen act	Rh123 counter	others
Cc1nn(-c2ccccc2)c2sc(C(=O)N3CCN(S(=O)(=O)c4ccc(Br)s4)CC3)cc12	–	–	·	·	–	–	·
CN(C)CCCN(C(=O)c1ccc(Br)s1)c1nc2cc3c(cc2s1)OCCO3	–	–	76.1	–	–	–	–
CCOc1ccc(C(=O)Nc2ccc(N3CCN(C)CC3)cc2)cc1	–	–	–	–	–	–	·
CCN=c1scc(-c2ccccc2)n1/N=C/c1ccccn1	·	·	66.0	–	·	·	46.2
CC(C)(C)c1ccc(OCc2ccc(C(=O)N/N=C/c3ccc(O)c(O)c3)cc2)cc1	–	–	85	–	–	–	–
COc1ccc(C[C@H]2CN3C(=NC[C@@H]3C(C)C)N2CCNC(=O)c2ccc(C)c(Br)c2)cc1	·	·	69	–	·	·	–
CCCCCC[n+]1ccccc1/C=C/c1ccc(N(C)C)cc1	–	–	57.7	·	–	–	102.6
COc1ccc(S(=O)(=O)N2CCC(C(=O)NC(c3nc4ccccc4[nH]3)C(C)C)CC2)cc1 (stereo not drawn)	–	–	–	–	–	–	·
CCOC1=C2[C@@H](CN(S(=O)(=O)c3ccc(C)cc3)[C@H]2c2cccc3ccccc23)[C@H]2C(=O)N(CC)C(=O)[C@H]2C1	–	–	–	·	–	–	·
CN1CCN(c2ccc(NC(=O)c3ccc(Cl)cc3Cl)cc2)CC1	–	–	–	–	–	–	·
CCc1ccc(C(O)c2ncc(-c3ccc(Cl)cc3)[nH]2)cc1 (stereo not drawn)	–	–	–	·	–	–	·
S=C(NCc1ccncc1)Nc1ccc(Cl)cc1Cl	–	–	–	–	–	–	·
CN(C)c1ccc(NC(=O)Nc2cccc(Cl)c2)cc1	–	–	73.9	–	–	–	71.9
C=CC(=O)Nc1cccc(N(C)c2ccnc(Nc3ccc(N4CCN(C)CC4)cc3)n2)c1	·	·	102	–	·	·	93
COC(=O)C1=C(C)N(Cc2ccccc2C(F)(F)F)C(=NCC2CC2)NC1c1ccc(C(F)(F)F)cc1 (stereo not drawn)	–	–	·	·	–	–	·
Cc1nc(CN(C)C(=O)c2cc(COc3ccc4ncccc4c3)on2)cs1	–	–	99.3	–	–	–	68.7
Cc1cc(=O)n2nc(N3CCC(C(=O)NCc4ccc(Cl)cc4)CC3)sc2n1	–	–	–	·	–	–	·
S=C(Nc1ccc(Cc2ccncc2)cc1)Nc1cccc(Cl)c1	–	–	93	–	–	–	81
COc1ccc(CNC2CCCc3ccccc32)cc1OC (stereo not drawn)	–	–	61.1	–	–	–	–	MPTP swell DR=–;MPTP cs DR=69.5
O=C(/C=C/c1cccc([N+](=O)[O-])c1)NCCSCc1ccc(Cl)cc1Cl	–	–	66.8	–	–	–	72.5
O=C1C2CC=CCC2C(=O)N1c1ccc(N2CCN(c3ccccn3)CC2)c([N+](=O)[O-])c1 (stereo not drawn)	–	–	55.3	–	–	–	45.1
C[C@@H]1CC[C@@]23COC(=O)C2=CCC[C@@H]3[C@@]1(C)CC/C(=C/CO)CO	–	–	–	–	–	–	·
CN(C)c1ccc(C=c2c3ccccc3n3c2cc(-c2ccc(Cl)cc2)[n+]3C)cc1	–	–	–	·	–	–	·
CC1CC(C)CN(c2nc(NCc3ccco3)nc(N)c2[N+](=O)[O-])C1 (stereo not drawn)	–	–	–	–	–	–	·
O=C(N[C@H](Cc1ccccc1)C(=O)NCC1CCCCC1)[C@H]1O[C@@H](n2ccc(=O)[nH]c2=O)[C@H](O)[C@@H]1O	–	–	·	·	–	–	·
COc1cc(CNCCCN2CCOCC2)cc(Br)c1OCc1ccc(Cl)cc1	–	–	74.0	–	–	–	–
Cc1ccccc1C(=O)Nc1ccc(S(=O)(=O)N2CC(C)OC(C)C2)cc1 (stereo not drawn)	–	–	–	–	–	–	·
CCc1ccc(OCC(=O)NC(NC(=S)Nc2ccccc2OC)C(Cl)(Cl)Cl)cc1 (stereo not drawn)	–	–	92	–	–	–	89
CCOc1ccc(NC(=S)NNc2ccnc3cc(Cl)ccc23)cc1	–	–	80.8	–	–	–	63.1

Screening results as filed in PubChem BioAssay.
